Source: PubChem
Sampled rows, rich in hits. Any-hit rate of the full collection: about 27%.
Cav3 T inh = inhibitors of human Cav3.2 T-type calcium channel | O95180 | Cav3.2-expressing cells, Fluo-4 calcium fluorescence FDSS; stronger effect = lower value | B-score at 10 µM | 100,000 compounds, 4% hits;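 active means single-dose well whose peak fluorescence ratio is a statistical outlier from its plate by either plate-standardised score or position-corrected B-score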
CYP2C9 inhib = human CYP2C9 inhibition; CYP2C9 Supersomes, luciferin-H conversion, luminescence; inhibition, % at 5 µM; 96,000 compounds, 20% hits; AID 777;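 active means blocking of liver enzyme CYP2C9 beyond about 50% at 5 µM, limit read from the data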
CYP2C19 activ = activators of human cytochrome P450 2C19; 96,000 tested, under 10 active; recombinant CYP2C19, luciferin-H EGE luminescence; stronger effect = higher value; 0 = fully inhibited enzyme, 1 = untreated enzyme; AID 1025; activation factor at 5 µM; P33261;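 active means activation factor of at least 2 at 5 µM in the primary screen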
Target sequence (P33261 whole entry, looked up): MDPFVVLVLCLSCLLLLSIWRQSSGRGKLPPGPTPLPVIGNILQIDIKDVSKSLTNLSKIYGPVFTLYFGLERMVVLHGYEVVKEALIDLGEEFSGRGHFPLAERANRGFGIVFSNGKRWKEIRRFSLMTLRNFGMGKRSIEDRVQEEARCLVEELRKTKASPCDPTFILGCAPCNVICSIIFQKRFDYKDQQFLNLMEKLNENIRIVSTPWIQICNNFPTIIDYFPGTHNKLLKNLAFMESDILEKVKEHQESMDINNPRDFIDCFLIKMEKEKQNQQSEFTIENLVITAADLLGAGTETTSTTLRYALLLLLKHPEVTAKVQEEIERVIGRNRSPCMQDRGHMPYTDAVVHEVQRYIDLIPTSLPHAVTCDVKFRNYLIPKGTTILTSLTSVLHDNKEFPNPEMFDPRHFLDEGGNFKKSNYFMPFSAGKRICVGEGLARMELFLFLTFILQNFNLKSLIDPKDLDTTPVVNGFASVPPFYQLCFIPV
CYP2C19 inhib = blocks human cytochrome P450 2C19. P33261. CYP2C19 Supersomes, luciferin-H EGE luminescence, 30 min. inhibition, % at 5 µM. 96,000 compounds, 21% hits;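 active means CYP2C19 inhibition above a set limit at 5 µM in the primary screen, cut at about 50% in these data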
CYP2C9 act = activators of human CYP2C9; P11712; recombinant CYP2C9, luciferin-H conversion, luminescence; stronger effect = higher value; factor 1 = untreated enzyme, 0 = blocked; activation factor at 5 µM; 96,000 compounds, 1.4% hits;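 active means activation factor of 2 or more for CYP2C9 at a 5 µM dose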
A number is an active result; 0 = inactive; - = no result given.

SMILES | Cav3 T inh | CYP2C9 inhib | CYP2C19 activ | CYP2C19 inhib | CYP2C9 act
CCCCNC(=O)Nc1ccc(C(O)(C(=O)OCC)C(F)(F)F)cc1 (centres undefined) | 0 | 0 | 0 | 0 | 0
Cc1ccc(-c2nc3ccccc3c(=O)n2-c2ncccc2C)cc1 | 0 | 0 | 0 | 0 | 0
OC1(c2ccc(F)cc2)CC2CCC(C1)N2Cc1nnnn1C1CCCCC1 (centres undefined) | - | 0 | 0 | 50 | 0
CC1CCC(C(C)C)C(OP(N)(=O)c2ccccc2)C1 (centres undefined) | 0 | 65 | 0 | 83 | 0
Cc1ccc(O)c(CN2CCN(c3ccccc3)CC2)c1 | 0 | 72 | 0 | 93 | 0
CC(C)C/C(=N/O)c1c[nH]c2ccccc12 | 0 | 59 | 0 | 77 | 0
CCC(C)C1NC(=O)C(C(C)=O)=C1O (centres undefined) | 0 | - | - | - | -
CC12CN3CC(C)(CN(C1)C3c1cccs1)C2O (centres undefined) | 0 | 0 | 0 | 58 | 0
Cc1cc(OC(=O)CCNC(=O)OC(C)(C)C)c2c3c(c(=O)oc2c1)CCC3 | 0 | 0 | 0 | 0 | 0
CCCCn1c(O)c(C(CC)=NCCN2CCOCC2)c(=O)[nH]c1=O | 0 | 64 | 0 | 0 | 0
COC(=O)C1=C(c2ccc(S(C)(=O)=O)cc2)C[C@@H]2CC[C@H]1N2C(=O)NCCCOC(C)C | 0 | - | - | - | -
COc1ccc(-n2c(O)c(C=Nc3c(C)n(C)n(-c4ccccc4)c3=O)c(=O)[nH]c2=O)cc1 | 0 | 0 | 0 | 0 | 0
O=C(NC(Cc1ccccc1)C(=O)N1CCC2(CC1)OCCO2)C1CCCCC1 (centres undefined) | 0 | 0 | 0 | 0 | 0
CC(C)CCNC(=O)c1c(N)n(CC2CCCO2)c2nc3ccccc3nc12 (centres undefined) | -4.2 | 95 | 0 | 61 | 0
CCCCn1c(O)c(C=Nc2c(C)n(C)n(-c3ccccc3)c2=O)c(=O)[nH]c1=O | 0 | 0 | 0 | 0 | 0
Cc1cc(OCc2ccc([N+](=O)[O-])cc2)c2c3c(c(=O)oc2c1)CCCC3 | - | 79 | 0 | 60 | 0
C/C=C1/CN2C3CC1C(CO)(C(=O)OC)C2Cc1c3n(C)c2ccccc12 (centres undefined) | 0 | - | - | - | -
Cn1cc(C(=O)c2ccccc2)c2ccccc21 | 0 | 0 | 0 | 0 | 2.9
CC(C(=O)c1c[nH]c2ccccc12)N1CCSCC1 (centres undefined) | 0 | 0 | 0 | 0 | 0
O=C(C(Cc1ccccc1)NS(=O)(=O)c1ccc(F)cc1)N1CCC2(CC1)OCCO2 (centres undefined) | - | 0 | 0 | 80 | 0
COc1ccc(C2SCC(=O)Nc3c2c(=O)[nH]n3C2CCCCC2)cc1 (centres undefined) | 0 | 0 | 0 | 0 | 0
O=C1CSC2(CN3CCC2CC3)N1 (centres undefined) | - | 0 | 0 | 0 | 0
Cc1cc(O)c(CN2CCN(c3ccccc3)CC2)cc1C | 0 | 0 | 0 | 0 | 0
Oc1cc2c(cc1CN1CCN(c3ccccc3)CC1)CCC2 | 0 | - | - | - | -
Oc1ccc(Cl)cc1CN1CCN(Cc2ccccc2)CC1 | 0 | 56 | 0 | 90 | 0
SMILES | Cav3 T inh | CYP2C9 inhib | CYP2C19 activ | CYP2C19 inhib | CYP2C9 act
CCCCn1c(O)c(C(CC)=NCc2ccc(F)cc2)c(=O)[nH]c1=O | 0 | 71 | 0 | 0 | 0
Cc1ccc(CN2C(=O)NC(=O)C3(Cc4c(nc5ccccn5c4=O)N4CCCCCC43)C2=O)cc1 (centres undefined) | 0 | 0 | 0 | 0 | 0
CC(NC(=O)Oc1ccccc1)C(c1cccs1)N1CCOCC1 (centres undefined) | 0 | - | - | - | -
CCCCOC(=O)COc1cc(C)cc2oc(=O)c3c(c12)CCC3 | 0 | 0 | 0 | 0 | 0
COc1cc(C2SCC(=O)Nc3c2c(C)nn3-c2ccccc2)cc(OC)c1OC (centres undefined) | 0 | 69 | 0 | 79 | 0
CCOc1cc(C2NCc3ccccc3-n3cccc32)ccc1O (centres undefined) | - | 75 | 0 | 61 | 0
CCC(=Nc1ccccc1NC(C)=O)c1c(O)n(C)c(=O)n(C)c1=O | 0 | 0 | 0 | 0 | 0
COc1ccc(CN2CCN(c3ccccc3)CC2)c(C)c1C | 0 | 0 | 0 | 83 | 0
Cc1cc(OCc2nn[nH]n2)c2c3c(c(=O)oc2c1)CCCC3 | 0 | 72 | 0 | 0 | 0
CCOc1cccc(C2NCc3ccccc3-n3cccc32)c1O (centres undefined) | 0 | 0 | 0 | 0 | 0
CCNCC1(c2ccc(OC)c(OC)c2)CCCC1 | 0 | 0 | 0 | 0 | 0
Cc1cc(OC(=O)CCCNC(=O)OC(C)(C)C)c2c3c(c(=O)oc2c1)CCC3 | 0 | 55 | 0 | 0 | 0
CCC(=NCCO)c1c(O)n(C2CCCCC2)c(=O)[nH]c1=O | 0 | 0 | 0 | 61 | 0
NP(=O)(OCC(F)(F)F)Oc1ccccc1 (centres undefined) | 0 | - | - | - | -
CNC(=O)Oc1ccc2c(c1)C(=O)c1ccccc1CO2 | 0 | 0 | 0 | 61 | 0
CC1(C)CN=C(Nc2ccc(F)c(F)c2)S1 | 0 | 0 | 0 | 62 | 0
CCOC(=O)N(CC)c1ccc(C(O)(C(=O)OC)C(F)(F)F)cc1 (centres undefined) | 0 | 0 | 0 | 64 | 0
Cc1nn(-c2ccccc2)c2c1C(c1ccc3c(c1)OCO3)SCC(=O)N2 (centres undefined) | 0 | 90 | 0 | 90 | 0
OCCN1C2CCC1CC(O)(c1ccc(F)cc1)C2 (centres undefined) | 0 | 0 | 0 | 0 | 0
COC(=O)C1=C(c2cccc(OC)c2OC)C[C@@H]2CC[C@H]1N2C(=O)NCCO | 0 | - | - | - | -
FC(F)(F)c1ccccc1CN1CCN(Cc2ccccc2)CC1 | 0 | 0 | 0 | 69 | 0
CCC(=NCc1ccc2c(c1)OCO2)c1c(O)n(C2CCCCC2)c(=O)[nH]c1=O | -5.8 | 100 | 0 | 99 | 0
CCN1C[C@@]2(COC)C3[C@@H](OC)[C@H]4[C@@H]1[C@@]3(C1C[C@H]3[C@H](O)C1[C@]4(O)C[C@H]3OC)[C@@H](OC)C[C@H]2O (some centres undefined) | 0 | - | - | - | -
CCC(=NCC1CCCO1)c1c(O)[nH]c(=O)[nH]c1=O (centres undefined) | 0 | 0 | 0 | 0 | 0
CCC/C=C(\CCC)C(NP(=O)(c1ccccc1)c1ccccc1)c1ccccc1 (centres undefined) | 0 | - | - | - | -
SMILES | Cav3 T inh | CYP2C9 inhib | CYP2C19 activ | CYP2C19 inhib | CYP2C9 act
C=CCOC(=O)COc1cc(C)cc2oc(=O)c3c(c12)CCC3 | 0 | 58 | 0 | 84 | 0
CCC(C)NC(=O)c1c(N)n(CC2CCCO2)c2nc3ccccc3nc12 (centres undefined) | -8.7 | 0 | 0 | 0 | 0
Cc1ccnc(-n2c(-c3ccco3)nc3ccccc3c2=O)c1 | 0 | 0 | 0 | 0 | 0
CCC(=O)Nc1cc(C(=O)N2CCC3(CC2)OCCO3)ccc1S(=O)(=O)c1ccc(C)cc1 | 0 | 0 | 0 | 0 | 0
CCC(=NCCO)c1c(O)n(-c2ccccc2)c(=O)[nH]c1=O | 0 | 0 | 0 | 0 | 0
CCC(C)NC(=O)c1c(N)n(Cc2ccc3c(c2)OCO3)c2nc3ccccc3nc12 (centres undefined) | 0 | 67 | 0 | 0 | 0
